The values below come from PMC4552634, “A New Set of Chemical Starting Points with Plasmodium falciparum Transmission-Blocking Potential for Antimalarial Drug Discovery” (PLoS ONE, 2015).

In all, about 13,000 compounds went through this assay and about 3,200 (25%) showed an effect of 50% or more. The list shows a part of the results.

In the test the test system is P. falciparum stage V gametocytes. Also noted: BacTiter-Glo ATP luminescence viability of purified stage V gametocytes in 384-well plates, per cent inhibition versus DMSO. The following applies: 48 h, 5 µM; inhibitor.
Regarding `CCc1ccnc2c(N3CCCC3=O)cc(C(=O)N[C@@H](Cc3ccccc3)[C@H](O)CNC3CCOCC3)cc12` [TCMDC-135882], the % Inhibition (in general, the drop in the measured response relative to a control, in per cent) is recorded as -3.363%.
For `Oc1ccc2[nH]c(-c3cccs3)nc2c1CN1CCC(N2CCCC2)CC1` [TCMDC-136356] the value was -12.57%.
Take `CC(C)(C)c1ccc(CNC(=O)COc2ccc(-c3nnc(-c4cccc([N+](=O)[O-])c4)o3)cc2[N+](=O)[O-])cc1` [TCMDC-134986]: the “% Inhibition” value is given as -5.433%.
In the case of `CC1(CCCCN2CCC(Oc3ccc(F)cc3F)CC2)C(=O)Nc2ccccc21` (stereo not drawn) [TCMDC-140794], the “% Inhibition” value came to -43.13%.
In the case of `CC(=O)Nc1ccc(NC(=O)c2cc(-c3ccc(C)cc3O)n[nH]2)cc1` [TCMDC-125182], the “% Inhibition” value is on record as 0.9116%.
Take `Cc1cc(CN2CCN(CCOC(c3ccccc3)c3ccccc3)CC2)ccc1O` [TCMDC-135695]: the “% Inhibition” value amounted to -7.709%.
With `Cc1ccc(NC(=O)c2nc(N3CCN(c4ccncc4)CC3)ccc2Cl)cc1F` [TCMDC-135103] the figure was 90.08%.
For `CN1CCCC1CCCOC(=O)c1ccc(N)cc1` (stereo not shown) [TCMDC-131643] the value was -5.047%; for `COc1cc(CNC[C@@H](O)[C@H](Cc2ccccc2)NC(=O)c2cc(OC(C)C)cc(N3CCCCS3(=O)=O)c2)cc(OC)c1` [TCMDC-134525], 23.04%; for `CC(CON1C(N)=NC(N)=NC1(C)C)Cc1ccc(Cl)cc1Cl` (stereo not shown) [TCMDC-131712], 20.42%.
With `O=c1cc(NCCCNCc2ccc(Cl)c(Cl)c2)[nH]c2ccc(C(F)(F)F)cc12` [TCMDC-139407] the figure was 4.234%; with `CCc1ccc(NC(=O)c2ccc(CN3CCCN(Cc4cccs4)CC3)cc2)cc1` [TCMDC-136447], -19.53%.
Take `CCc1cccc(-n2c(=O)c3cccnc3n2CC(=O)NCc2ccccc2Cl)c1` [TCMDC-125159]: the “% Inhibition” value is on record as 19.11%.
Regarding `CC1(C)N=C(NC(=O)Nc2ccc([N+](=O)[O-])cc2)N=C(N)N1OCc1cccc2ccccc12` [TCMDC-131582], the “% Inhibition” value was determined as 35.05%.
`CCN(CC)CCN(Cc1ccc(-c2ccc(C(F)(F)F)cc2)cc1)C(=O)Cn1nc(-c2ccc(C(F)(F)F)cc2)ccc1=O` [TCMDC-141575]: the “% Inhibition” value is given as 69.38%.
With `COc1cc(Cc2cnc(N)nc2N)cc(OCCNC(=O)OCc2ccccc2)c1OC` [TCMDC-138056] the figure was -17.39%; with `CCNc1cc(C(=O)N[C@@H](Cc2ccccc2)[C@H](O)CN[C@@H]2CCc3ccccc32)cc(N2CCCCS2(=O)=O)c1` [TCMDC-134706], 14.74%; with `O=c1cc(N2CCCNCC2)c(Cl)nn1Cc1ccc(NS(=O)(=O)c2ccc(Oc3ccccc3)cc2)cc1` [TCMDC-141692], 2.781%.
On to `Cc1ccc(NS(=O)(=O)c2ccc(-c3ccccc3)cc2)c(Cn2cnc(N3CCCNCC3)cc2=O)c1` [TCMDC-133150], for which the “% Inhibition” value worked out at 3.416%.
In the case of `Cc1nc(C)c(CC(=O)Nc2cccc(-c3cccc(-c4nc5ccc(C(F)(F)F)cc5[nH]4)c3)c2)s1` [TCMDC-136995], the “% Inhibition” value is 4.513%.
For `CC(C)c1cccc(C(NC(=O)[C@H]2Cc3ccccc3CN2C(=O)c2cccc(N3CCOCC3)c2)C2CCCC2)c1` (stereo partly drawn) [TCMDC-138264], the “% Inhibition” value was 2.743%.
For `Cc1sc2ncnc(Sc3nnc(N)s3)c2c1C` [TCMDC-124542] the value was 96.33%; for `CC(Sc1nc2sccc2c(=O)n1C)C(=O)Nc1ccc2c(c1)OCO2` (stereo not drawn) [TCMDC-125026], 100.7%; for `CS(=O)(=O)N(c1cccc(F)c1)c1cc(C(=O)N[C@@H](Cc2ccccc2)[C@H](O)CNCc2cccc(C(F)(F)F)c2)cc(N2CCCC2=O)c1` [TCMDC-138921], -9.659%.
Consider `CN1CCc2cc(O)c(NS(=O)(=O)c3ccc(-c4ccc(Cl)cc4)cc3)cc2CC1` [TCMDC-141501], for which the “% Inhibition” value is recorded as -85.22%.
As for `CCC(C(=O)Nc1cc(=O)[nH]c2nc(-c3ccco3)nn12)c1ccccc1` (stereo not drawn) [TCMDC-125323], the “% Inhibition” value came out at -11.89%.
As to `Cc1cccc2[nH]c(-c3ccc(-c4cccc(NC(=O)CCc5cnc[nH]5)c4)cc3)nc12` [TCMDC-132153], the “% Inhibition” value worked out at 72.28%.
With `O=C(NCCN1CCC(c2ncc(-c3ccccc3)o2)CC1)c1ccc(NC(=O)c2ccc(Cl)cc2)cc1` [TCMDC-138483], the “% Inhibition” value amounted to -8.107%.
Regarding `O=C(O)C(F)(F)F.c1cncc(CCNCc2ccc(-c3ccc(-c4nc5ccccc5[nH]4)s3)cc2)c1` [TCMDC-132876], the “% Inhibition” value was -17.55%.
Regarding `COc1ccc2nccc([C@@H](O)CN3CCC(NCc4cc5ccccn5n4)CC3)c2c1` [TCMDC-141025], the “% Inhibition” value is given as 65.1%.
With `Cc1cc(C(=O)NC2CCN(CC3(c4ccccc4)CCCCC3)CC2)on1` [TCMDC-124832] the figure was 67.12%; with `COc1ccc(CN2CCCC(OC(c3ccc(F)cc3)c3ccc(F)cc3)C2)c(O)c1` (stereo not shown) [TCMDC-136166], 23.2%.
Take `Nc1nc2ccc(S(=O)(=O)Nc3ccc(C(=O)N[C@@H](CCC(=O)O)C(=O)O)c(F)c3)cc2c(=O)[nH]1` [TCMDC-137540]: the “% Inhibition” value was 7.521%.
Regarding `O=C(Nc1cccc(C(F)(F)F)c1)Nc1cc(F)c(F)cc1Cl` [TCMDC-123779], the “% Inhibition” value was 32.47%.
On to `O=C(NC1CCCC1)c1ccc(N2CCC(NCc3cccc(C(F)(F)F)c3)CC2)cc1` [TCMDC-124644], for which the “% Inhibition” value is -9.577%.
With `O=C(Nc1ccc(-c2ccc(CN3CCNCC3)cc2)cc1)c1cccc(Cl)c1` [TCMDC-132590] the figure was 87.95%.
Regarding `COc1ccc2nccc([C@@H](O)CN3CCC(NC(=O)c4[nH]c5ccccc5c4-c4ccccc4)CC3)c2c1` [TCMDC-141034], the “% Inhibition” value is listed as -42.03%.
With `Oc1c(C(Nc2ccccn2)c2ccc(Cl)cc2Cl)ccc2cccnc12` (stereo not shown) [TCMDC-125559] the figure was 98.53%; with `CCCCCCC1(C)N=C(N)N=C(N)C1c1ccc(Cl)c(Cl)c1` (stereo not shown) [TCMDC-137594], 22.11%; with `COc1cc(-c2nc3c4ccccc4c4ccccc4c3[nH]2)cc(OC)c1OC` [TCMDC-123980], 2.227%.
`Cn1nc(-c2ccc(NC(=O)Nc3cc(C(F)(F)F)cc(C(F)(F)F)c3)c(F)c2)c2cnc(NCCN3CCOCC3)nc21` [TCMDC-141560]: the “% Inhibition” value was 5.577%.
Take `COc1ccc(NC(=O)Nc2cccc(-c3ccncc3)c2)cc1N1CCN(C)CC1` [TCMDC-139111]: the “% Inhibition” value is listed as 12.5%.
Consider `CN(C)CCCn1cncc1-c1ccc2ncnc(Nc3ccc(OCc4ccccc4)cc3)c2c1` [TCMDC-138088], for which the “% Inhibition” value is recorded as 1.652%.
On to `N=c1n(CCN2CCCCC2)c2ccccc2n1CC(O)c1cccc(Br)c1` (stereo not shown) [TCMDC-125140], for which the “% Inhibition” value came out at 60.98%.
`COc1ccccc1N1CCN(CCCCNC(=O)c2ccc(NC(=O)c3cc4ccccc4o3)cc2)CC1` [TCMDC-138115]: the “% Inhibition” value was -10.75%.
Take `N#Cc1ccc(CN2CCC(Oc3ccc(NC(=O)c4cccs4)cc3)C2)cc1` (stereo not shown) [TCMDC-133959]: the “% Inhibition” value came out at 8.963%.
For the compound `CN(CCCCNC(=O)c1ccc(-c2ccccc2)cc1)C1CCc2c(O)cccc2C1` (stereo not shown) [TCMDC-139005], the “% Inhibition” value is listed as -43.63%.
For the compound `CN1CCCc2ccc(NC(=O)c3ccc(-c4cc(C(F)(F)F)nn4C)s3)cc2C1` [TCMDC-133945], the “% Inhibition” value was found to be -15.63%.
With `CCOC(=O)c1[nH]c2ccc(F)cc2c1NC(=O)CN1CCN(c2cccc(C(F)(F)F)c2)CC1` [TCMDC-124048] the figure was -41.18%.
For the compound `O=C(CCc1cnc[nH]1)Nc1ccc(-c2ccc(-c3nc4ccccc4[nH]3)cc2)cc1` [TCMDC-132156], the “% Inhibition” value is given as -24.85%.
For `Oc1ccc(Cl)cc1CN1CCC(CCOC(c2ccccc2)c2ccccc2)CC1` [TCMDC-136036] the value was 7.087%; for `Cc1ccc(Nc2nc(N)c3ccccc3n2)cc1.Cl` [TCMDC-123638], 30.09%; for `O=[N+]([O-])c1cccc(CNCC2CCN(Cc3ccc(O)cc3)CC2)c1` [TCMDC-141212], 5.704%.
`COc1cccc(-n2ncc3c(N/N=C/c4ccc(CN(C)CCN(C)C)cc4)ncnc32)c1` [TCMDC-138728]: the “% Inhibition” value was found to be 20.85%.
For `COc1cccc(-c2csc(C(=O)NC3CCCCN(Cc4ccc(C(C)(C)C)cc4)C3)c2)c1` (stereo not shown) [TCMDC-134469], the “% Inhibition” value is given as -86.38%.
For `O=C(Nc1ccccc1)N(Cc1cccc(-c2ccc(CNC3CCCC3)cc2)c1)C1CCN(Cc2ccccc2)CC1` [TCMDC-140589] the value was 100.6%.
With `CC(Cc1ccc(OCc2ccccc2)cc1)NCC(O)c1cccc(Cl)c1` (stereo not shown) [TCMDC-131473] the figure was 11.58%; with `CCCc1ccc(S(=O)(=O)NC2CCN(c3ccnc(Nc4ccc(F)cc4)n3)C2)cc1` (stereo not shown) [TCMDC-133598], 2.344%.
As to `CS(=O)(=O)Nc1ccc(-c2ccc3ccnc(N)c3c2)cc1` [TCMDC-136788], the “% Inhibition” value is 43.95%.
Turning to `COc1ccc(Cc2cccc(C(C(=O)NCc3cc(Cl)cc(Cl)c3)N3CCN(C)CC3)c2)cc1` (stereo not shown) [TCMDC-135619], the “% Inhibition” value was found to be 76.97%.
On to `COc1cc(O)c2c(=O)c(OC)c(-c3cccc(Cl)c3OC3O[C@H](CO)[C@@H](O)[C@H](O)[C@H]3O)oc2c1OC` (stereo partly shown) [TCMDC-131699], for which the “% Inhibition” value turned out to be 3.846%.
Regarding `Cc1ccc2nc(-c3ccc(C=CC(=O)NCc4ccc(Cl)c(Cl)c4)cc3)[nH]c2c1` [TCMDC-140402], the “% Inhibition” value was -29.51%.
Regarding `Cn1c(=O)n(C)c2cc(CNCCNc3ccnc4cc(Cl)ccc34)ccc21` [TCMDC-125236], the “% Inhibition” value is 26.13%.
With `COc1cc(CCNc2nc(NCc3ccccc3-c3ccccc3)nc(N3CCC(N)CC3)n2)ccc1O` [TCMDC-133443], the “% Inhibition” value is given as 10.19%.
On to `CCCCOc1ccc(-n2c(Nc3ccccc3)nc3cc(S(N)(=O)=O)ccc32)cc1` [TCMDC-135489], for which the “% Inhibition” value is reported as -3.968%.
As to `Cc1[nH]c(C)c(-c2ccc(Br)cc2)c(=O)c1Br` [TCMDC-137537], the “% Inhibition” value is 28.95%.
Consider `CN(C(=O)C(C)(C)Oc1ccc(Cl)cc1)C1CCN(CCCCCNC(=O)/C=C/c2ccc(Cl)c(Cl)c2)CC1` [TCMDC-139990], for which the “% Inhibition” value came to 51.05%.
Consider `CC(C)(C(=O)Nc1ccc(C2CCC(NCC3CC3)CC2)c(Cl)c1)c1ccc(C(F)(F)F)cc1` (stereo not shown) [TCMDC-134642], for which the “% Inhibition” value stood at 92.31%.
With `COc1ccc(NC(=O)Nc2ccc(-c3ccncc3)c(Cl)c2)cc1N1CCN(C)CC1` [TCMDC-139134] the figure was -28.75%; with `CO[C@@H]1C[C@@H](C(=O)Nc2ccccc2)N(c2ccc(C#N)c3ccccc23)C1` [TCMDC-135413], 86.31%.
